Source: PubChem BioAssay AID488969 (Vanderbilt High Throughput Screening Facility, 2010)
In all, about 110,000 compounds were measured (“z-score”: median about -0.1, highest 2% from about 2 on). This is one part of a sample in which the highest values are shown more often than they occur. The source made the active and inactive calls.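 The calls were made as follows: active = z-score in the third read window above 3 or below -3; inactive = the rest.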

Biological target: Metabotropic glutamate receptor 8 (Rattus norvegicus) (UniProt P70579)
Sequence (P70579 whole entry, looked up): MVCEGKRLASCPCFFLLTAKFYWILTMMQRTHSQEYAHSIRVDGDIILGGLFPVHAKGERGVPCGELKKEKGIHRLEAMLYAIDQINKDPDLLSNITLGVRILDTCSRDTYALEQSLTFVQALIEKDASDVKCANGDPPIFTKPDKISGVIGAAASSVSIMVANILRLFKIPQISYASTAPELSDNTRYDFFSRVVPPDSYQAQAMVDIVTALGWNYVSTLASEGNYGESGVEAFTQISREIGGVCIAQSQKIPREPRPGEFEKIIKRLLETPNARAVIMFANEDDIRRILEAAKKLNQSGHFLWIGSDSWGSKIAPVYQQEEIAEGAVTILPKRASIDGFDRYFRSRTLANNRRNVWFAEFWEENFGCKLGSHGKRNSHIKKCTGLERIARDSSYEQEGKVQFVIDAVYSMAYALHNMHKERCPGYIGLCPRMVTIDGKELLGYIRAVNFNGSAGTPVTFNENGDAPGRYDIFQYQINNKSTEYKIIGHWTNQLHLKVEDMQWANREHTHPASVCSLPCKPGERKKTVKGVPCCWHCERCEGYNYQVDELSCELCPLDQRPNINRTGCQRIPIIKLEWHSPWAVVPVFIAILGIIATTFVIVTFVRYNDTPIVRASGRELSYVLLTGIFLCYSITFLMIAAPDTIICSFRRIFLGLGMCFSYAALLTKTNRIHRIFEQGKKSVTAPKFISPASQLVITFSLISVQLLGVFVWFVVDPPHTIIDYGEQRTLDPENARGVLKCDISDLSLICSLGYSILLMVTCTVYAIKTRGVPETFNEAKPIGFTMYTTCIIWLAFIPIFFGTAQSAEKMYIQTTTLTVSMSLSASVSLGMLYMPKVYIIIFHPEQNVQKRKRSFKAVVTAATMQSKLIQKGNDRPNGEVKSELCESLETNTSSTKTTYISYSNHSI
Test: rat mGluR8 modulators via GIRK flux, primary screen, cell-based, thallium flux, HTS (AID 488969)
Conditions: HEK293 rat mGluR8, GIRK (G protein-gated inwardly rectifying potassium channel) thallium flux, FluoZin2; at 10 µM; stronger effect = higher value; submaximal glutamate (EC20) added with thallium

**Q.** `Cc1[nH]n2c(=O)cc(C(C)C)nc2c1-c1ccccc1` was tested. Which z-score did it give?
**A.** Its z-score is -0.963.

**Q.** How did the z-score turn out when `Cc1ccc(-c2nc3ccc(NS(=O)(=O)c4ccccc4)cc3[nH]2)o1` was run?
**A.** The z-score was 1.31.

**Q.** For `COc1cc(CNCC(C)C)c(Br)cc1OCC(=O)NCc1ccccc1`, which z-score is on record?
**A.** Its z-score is 0.232.

**Q.** Which z-score does the source give for `Cc1c(C(=O)NCc2cccnc2)oc2ccc(S(=O)(=O)N3CCCCC3)cc12` here?
**A.** The z-score was 1.3.

**Q.** How did the z-score turn out when `CCCCCc1ccc(S(=O)(=O)NCCc2ccncc2)cc1` was run?
**A.** The z-score was 0.483.

**Q.** `Fc1ccc(/C=N/n2c(-c3cccs3)n[nH]c2=S)cc1` was tested. Which z-score did it give?
**A.** Its z-score is 4.92 (active).

**Q.** With `O=C(CCN1C(=O)C2CC=C(Cl)CC2C1=O)NCc1ccco1` (stereo unspecified) as the compound, how does the z-score read?
**A.** The z-score was -0.187.

**Q.** How did the z-score turn out when `S=c1nc(C2CC2)[nH]c2ccccc12` was run?
**A.** The z-score was 9.36 (active).

**Q.** For `OCCN=c1cc(-c2ccccc2)oc2ccc(Cl)cc12`, which z-score is on record?
**A.** Its z-score is 0.389.

**Q.** `CCCCn1c(SC(C)C(N)=O)nc2cc(C(=O)OC)ccc2c1=O` (stereo unspecified) was tested. Which z-score did it give?
**A.** Its z-score is 3 (active).

**Q.** For `CCCCOc1ccc(S(=O)(=O)NCc2csc(C)n2)cc1`, which z-score is on record?
**A.** The z-score was -1.17.

**Q.** For `O=C(NC(=S)Nc1ccccc1N1CCCC1)c1ccc(-c2cccc([N+](=O)[O-])c2)o1`, which z-score is on record?
**A.** Its z-score is 5.71 (active).

**Q.** `O=C(Cn1cc(C(=O)c2cccs2)c2ccccc21)NC1CCCCC1` was tested. Which z-score did it give?
**A.** Its z-score is -2.37.

**Q.** How did the z-score turn out when `COc1ccccc1NC(=O)c1ccc(COc2ccc3c(c2)CCC3)cc1` was run?
**A.** The z-score was -0.228.

**Q.** Which z-score does the source give for `O=C(Nc1nnc(-c2cccs2)o1)c1cccc(F)c1` here?
**A.** Its z-score is 4.44 (active).

**Q.** With `Cc1cccc(NC(=O)c2cc(NC(=O)c3ccccc3)ccc2N2CCCCC2)c1` as the compound, how does the z-score read?
**A.** The z-score was -0.201.

**Q.** Which z-score does the source give for `C/C=C/c1ccc(OCCOCCOc2cccc3cccnc23)c(OC)c1` here?
**A.** The z-score was -0.356.

**Q.** Which z-score does the source give for `CCOC(=O)/C(=C/c1ccc(OC)cc1)NC(=O)c1ccco1` here?
**A.** Its z-score is -0.186.

**Q.** With `CCOC(=O)C1=C(c2ccccc2)N=C2SCC(=O)N2C1c1cccc(OC)c1` (stereo unspecified) as the compound, how does the z-score read?
**A.** The z-score was -0.311.

**Q.** How did the z-score turn out when `Cc1nc(SC2CCOC2=O)c2c(C)c(C)sc2n1` (stereo unspecified) was run?
**A.** The z-score was 4.12 (active).

**Q.** Which z-score does the source give for `CC1=CC(C)(C)Nc2ccc(OC(=O)C(Cc3ccccc3)N3C(=O)c4ccccc4C3=O)cc21` (stereo unspecified) here?
**A.** The z-score was 1.05.

**Q.** Which z-score does the source give for `CCC(C)NC(=O)/C(=C/c1ccco1)c1ccccc1` (stereo unspecified) here?
**A.** Its z-score is -0.109.

**Q.** Which z-score does the source give for `NC(=S)N=Nc1c(O)[nH]c2ccc(F)cc12` here?
**A.** The z-score was 1.48.

**Q.** With `CCOC(=O)Nc1sc2c(c1C#N)CCCC2` as the compound, how does the z-score read?
**A.** The z-score was 0.504.

**Q.** Which z-score does the source give for `COc1ccccc1/C=C/C(=O)NCC(=O)N/N=C/c1cccnc1` here?
**A.** Its z-score is 0.376.

**Q.** Which z-score does the source give for `O=C(Nc1ccc(N2CCOCC2)cc1)C1CCCN(S(=O)(=O)c2ccccc2)C1` (stereo unspecified) here?
**A.** The z-score was 0.446.

**Q.** With `COc1ccc(CCNC(=O)C2CC(=O)N(c3ccccc3)C2)cc1OC` (stereo unspecified) as the compound, how does the z-score read?
**A.** The z-score was 0.172.

**Q.** With `CCCc1nn(C)c2c(=O)[nH]c(-c3ccccc3OCC)nc12` as the compound, how does the z-score read?
**A.** Its z-score is -0.237.

**Q.** How did the z-score turn out when `Cc1ccc(S(=O)(=O)N2CCC(C(=O)NC3CCCCCC3)CC2)cc1` was run?
**A.** Its z-score is -0.0732.

**Q.** With `CCC1=NN(C(=O)Cc2ccc([N+](=O)[O-])cc2)C(O)(c2ccc(Br)cc2)C1` (stereo unspecified) as the compound, how does the z-score read?
**A.** Its z-score is -0.206.

**Q.** Which z-score does the source give for `O=C(O)Cn1ccnc1` here?
**A.** The z-score was -0.327.

**Q.** With `CN1CCN(C(=O)c2sc(=S)n(-c3ccccc3)c2N)CC1` as the compound, how does the z-score read?
**A.** The z-score was 11.1 (active).

**Q.** With `COc1ccc(C(=O)NNC(=O)CN2CCC(n3nnc4cc(F)ccc43)CC2)cc1` as the compound, how does the z-score read?
**A.** Its z-score is -0.223.

**Q.** For `S=c1[nH]nc(-c2ccncc2)n1/N=C/c1ccccc1`, which z-score is on record?
**A.** The z-score was -0.00784.

**Q.** With `O=C(Nc1ccccc1)N1CCOCC1` as the compound, how does the z-score read?
**A.** The z-score was -0.206.

**Q.** How did the z-score turn out when `CC(C)CCn1c(S(=O)(=O)O)nc2ccccc21` was run?
**A.** The z-score was 3.16 (active).

**Q.** For `CCN(CC)CC(=O)NC12CC3CC(CC(C3)C1)C2`, which z-score is on record?
**A.** The z-score was 2.42.

**Q.** `COC(=O)c1ccc(/C=N/N2CCN(Cc3ccccc3)CC2)cc1` was tested. Which z-score did it give?
**A.** The z-score was -0.196.

**Q.** With `O=C(CCl)c1ccc(Cc2ncc(C(F)(F)F)cc2Cl)s1` as the compound, how does the z-score read?
**A.** Its z-score is -0.0387.

**Q.** `CN(C)c1ccc(P(=O)(Nc2ccc([N+](=O)[O-])cc2)N2CCOCC2)c(NC(=O)c2cccs2)c1` (stereo unspecified) was tested. Which z-score did it give?
**A.** The z-score was -0.185.

**Q.** `Cc1onc(-c2ccccc2Cl)c1C(=O)Nc1cccc2nsnc12` was tested. Which z-score did it give?
**A.** The z-score was 1.17.

**Q.** With `Cc1onc(-c2ccccc2)c1C(=O)Nc1nc2c(s1)CCCC2` as the compound, how does the z-score read?
**A.** Its z-score is 0.165.

**Q.** For `O=C1CSC(=Nc2ccccc2)N1`, which z-score is on record?
**A.** Its z-score is -0.108.

**Q.** For `CCC(=O)N/C(=N\OCc1ccc(F)cc1)c1nonc1NC(=O)CC`, which z-score is on record?
**A.** The z-score was -0.064.

**Q.** Which z-score does the source give for `Cc1sc(-n2c(C)cc(/C=C3\SC(=S)NC3=O)c2C)c(C#N)c1C` here?
**A.** Its z-score is 2.26.

**Q.** `CCc1nc(SCC(=O)Nc2nnc(CC)s2)c2c(C)c(C)sc2n1` was tested. Which z-score did it give?
**A.** The z-score was 8.71 (active).

**Q.** Which z-score does the source give for `CCc1cc(C(c2ccc(OC)c(OC)c2)N2CCOCC2)c(NC(=O)c2ccccc2)s1` (stereo unspecified) here?
**A.** Its z-score is -0.47.

**Q.** How did the z-score turn out when `O=C(O/N=C\c1ccc(N2CCCCC2)c([N+](=O)[O-])c1)c1c(F)cccc1F` was run?
**A.** Its z-score is 2.03.

**Q.** With `CCOC(=O)C1CCCN(C(=O)Cn2sc3nc(C)cc(C)c3c2=O)C1` (stereo unspecified) as the compound, how does the z-score read?
**A.** The z-score was 2.2.

**Q.** With `CCOC(=O)C1=C(C)NC(=O)NC1c1cccnc1` (stereo unspecified) as the compound, how does the z-score read?
**A.** The z-score was 0.62.

**Q.** How did the z-score turn out when `CCc1cc(-c2n[nH]c(=S)n2Cc2ccccc2)cs1` was run?
**A.** The z-score was 0.464.

**Q.** `Cc1ccc2c(Cl)cc(Cl)c(OCC(=O)Nc3cc(S(=O)(=O)N(C)C)ccc3C)c2n1` was tested. Which z-score did it give?
**A.** The z-score was -0.0675.

**Q.** With `CC1CC(C)CN(CC(=O)Nc2ccc3c(c2)OCCO3)C1` (stereo unspecified) as the compound, how does the z-score read?
**A.** Its z-score is -0.603.

**Q.** `O=C(COc1ccc(Cl)cc1Cl)NC(=O)N1CCCCC1` was tested. Which z-score did it give?
**A.** Its z-score is 1.09.

**Q.** With `O=C(Nc1nc2c(s1)CCCC2)Oc1ccccc1` as the compound, how does the z-score read?
**A.** The z-score was -0.198.

**Q.** `C=CCOn1c(=O)c(-c2ccc(OC)c(OC)c2)[n+]([O-])c2ccccc21` was tested. Which z-score did it give?
**A.** The z-score was -0.224.

**Q.** How did the z-score turn out when `CCC(C)Cn1c(S(=O)(=O)O)nc2ccccc21` (stereo unspecified) was run?
**A.** The z-score was -0.238.

**Q.** For `Cc1ccc(OCCCSc2ncccn2)cc1C`, which z-score is on record?
**A.** The z-score was -0.106.

**Q.** `CC(C)NC(=O)c1cccc(Br)c1` was tested. Which z-score did it give?
**A.** Its z-score is -0.0557.

**Q.** For `O=C(Nc1ccccc1)Nc1ccc2snnc2c1`, which z-score is on record?
**A.** Its z-score is -0.373.

**Q.** How did the z-score turn out when `COC(=O)c1c(NC(=O)CN2CCN(S(=O)(=O)c3ccccc3)CC2)sc2c1CCC(C)C2` (stereo unspecified) was run?
**A.** Its z-score is -0.486.

**Q.** Which z-score does the source give for `CC(=O)c1ccc(OC(=O)N(c2ccccc2)c2ccccc2)cc1` here?
**A.** Its z-score is 2.99.

**Q.** With `CCN(CC)S(=O)(=O)c1ccc(NC(=O)c2cc(C(=O)OC)cc([N+](=O)[O-])c2)cc1` as the compound, how does the z-score read?
**A.** Its z-score is -0.729.

**Q.** `CCN(CC)c1ccc(NC(=O)/C=C\c2ccccc2Cl)cc1` was tested. Which z-score did it give?
**A.** Its z-score is -0.341.

**Q.** `COc1ccc(C)cc1NC(=O)NCCC1=CCCCC1` was tested. Which z-score did it give?
**A.** Its z-score is 10.6 (active).

**Q.** For `c1ccc(-n2c(SCc3nc(-c4cccs4)no3)nnc2-c2ccco2)cc1`, which z-score is on record?
**A.** Its z-score is -1.55.

**Q.** Which z-score does the source give for `O=C(O)CN=C(NS(=O)(=O)c1ccc(Cl)cc1)c1ccccc1` here?
**A.** The z-score was 0.274.

**Q.** How did the z-score turn out when `Cc1noc(/C=C/N(C)C)c1S(=O)(=O)N1CCCC(C(=O)NC2CCCCC2)C1` (stereo unspecified) was run?
**A.** The z-score was -0.19.

**Q.** Which z-score does the source give for `O=C(Nc1cccc(NC(=O)c2cccs2)c1)c1ccco1` here?
**A.** The z-score was -0.313.

**Q.** `CC1CCCC(C)N1C(=O)CSc1nnnn1-c1cccc2c1CCCC2` (stereo unspecified) was tested. Which z-score did it give?
**A.** The z-score was -0.621.

**Q.** How did the z-score turn out when `O=C(NNC(=O)C1COc2ccccc2O1)c1ccccc1` (stereo unspecified) was run?
**A.** Its z-score is 0.0265.
